In publication PMC12864922, “TDP-43 directly inhibits mRNA accumulation in neurites through modulation of mRNA stability”:
Whole data set: some 9,900 sequences, median “r (bound/input frequency ratio)” near 0.7, cut for the highest 2% near 6.5. This excerpt belongs to a sample that is enriched for the highest values.

B1: ENSMUSG00000061578.522|Ksr2 (ssRNA)
RNA: GGGAGUUCUACAGUCCGACGAUCGCUUCGAUAUCCGCAUGCUAGGAGCUCUUGCCUAACACACACCAAGCCCCAAGUUCCAUCCCCAGUCCCACACAAACCAGAUAUGAUGGUGUGUGCCUAUGUCCCCCACACACGAGAGAGCUGGAGGCAGGAGGAUCAGAAGUUCAGGGCCAUCCUUAAUCAUACAGUGAGCUUGAGAGCAACCUGGGCUACAUGUGACCCUAAUAACUUUUGUAAAUUCAGCACACUUGGCACCUCACACUCCAUGUCCAUAUACUGCAUGUGCCACACACACACACACCUCUUGCGGUCGCACUAGUGUGGAAUUCUCGGGUGUCAAGG
B2: ENSMUSG00000028439.215|Fam219a (ssRNA)
RNA: GGGAGUUCUACAGUCCGACGAUCGCUUCGAUAUCCGCAUGCUAACCUGGGUUCUGGUCCCAGCCUCGGCAUUCUCCCUGAGCUCCUAAGCAAUUCCCAGGCUUCUCUAGGGCUUCAGUUCUCACAACUGGAAAAUAAAGAGUAGCUGACAUCACCGACAGAGUCUUUUCAUACCAGAAGGAAUUUCUUCACAGGAGUUUCUGCAAAAGACUAUGACAUCUGUGUGUCUGUGGUCUCACGAGGUACCUGGAGGUGUAUGUGCACGGACAUGGGAAGUACGUGAAGAUUUAUUUCGGGAAAAGUGCUCUUGCGGUCGCACUAGUGUGGAAUUCUCGGGUGUCAAGG
B3: ENSMUSG00000022095.99|Fam160b2 (ssRNA)
RNA: GGGAGUUCUACAGUCCGACGAUCGCUUCGAUAUCCGCAUGCUAGCCCCCUCUUCCUGCUCUACCCUCCUGGAGGCUGUUGCAAAAUUCCCAACUGCCUCCUGGCAGAGGCCCAAAGUAUGCUCUGCGCCCAGGCGGGGGCAGCUGCUAACAAGAGCCCUGGCGCAGCUGCAGCCAGGGCAGGCGAGAGCCUUGGAGCUGGGUGCCAGGCUCCAGCUCCAGCUCCAGCUGGUUCCUCUCUGGCGCCUUCUGAACCCGUCUCAGCAAGUCCGAAACACCUGGGCAGAGAGGUCAUUGACCAGGGACUCUUGCGGUCGCACUAGUGUGGAAUUCUCGGGUGUCAAGG
B4: ENSMUSG00000031028.626|Tub (ssRNA)
RNA: GGGAGUUCUACAGUCCGACGAUCGCUUCGAUAUCCGCAUGCUAUUAGGGUAAAUGAAAGUUAGUCCUGGCUCUCAUCACCACCUUUCCUAGCUCAUCACUGUGCCUUCUUUCUUCCCUAAGAAAGACAAUGCACCCCUCUCUUCUGUUCUCCUGCCCCUUCGCCCCCACUGAGGUCCAGGUAGAGCAGAUGAGGCUGAAAUGUAGAGUGUUCUAUAGAGCAUCUCAGUAGCAUAGAAGGAGAAGCCCAGCUCCAACCUCCUGGACCCCAUACUGGUGACCAGCUUGGUGAGGACAGGCAAAAUCUCUUGCGGUCGCACUAGUGUGGAAUUCUCGGGUGUCAAGG
B5: ENSMUSG00000004113.212|Cacna1b (ssRNA)
RNA: GGGAGUUCUACAGUCCGACGAUCGCUUCGAUAUCCGCAUGCUAGCUCAGAGCAGCACGGGGGCUUGUGUCUUAGGGACAUUGACAGUGUCCAUCAGCAUGUCAGAGAAGCAGCUGUAGUGCCCGUGUUUCUCCCUGAGUCAUGGGUUCUGAAGAAGCCAGAGCGGCACAAUGCGUGCUUGCAUGAGGCACUUUCAGCCUUUUUAAAUCUGACUCUCAGGGAUGGGAUGCCUGCCAAGUAGGGUGUAAUCUCUGUUGUGUUUUUAAAACAACAACAACAAAAUAAAACAAAAAAAAAAAACCUACUCUUGCGGUCGCACUAGUGUGGAAUUCUCGGGUGUCAAGG
B6: ENSMUSG00000061578.1091|Ksr2|55:59 (ssRNA)
RNA: GGGAGUUCUACAGUCCGACGAUCGCUUCGAUAUCCGCAUGCUACAACCAUGAAAAUAGAGGUUUGUAAUGUACAGAAGGCUGGGGGAGCUUUCAGGGCACACGCCAGUUAUGUACAGAUGUGAAGCUGAGGUCUGAAGGAAAUGGAGGAAGUAGGAAGAUCAGACUGGUUGAAUUAGAAGUCUGUCACUCUAGGUGCUAAGUGACCUUGGACCCAGUCAGUUCUUGGAUUUCUGUUGUAGCCCAGGCUAGCCUCGAACCCUUGAUCCUCCUGUUCCUGGUAGAGAAACAGCCACUAAAUGGUGCUCUUGCGGUCGCACUAGUGUGGAAUUCUCGGGUGUCAAGG
B7: ENSMUSG00000004113.162|Cacna1b (ssRNA)
RNA: GGGAGUUCUACAGUCCGACGAUCGCUUCGAUAUCCGCAUGCUAGGUUUUCAGUCACAACACUUUCACUGUUUGUCAUUUCUAUGUAGUUGAUCUAGAAAAAGCAGAAAUCAAAACAGGAAAGGAAAUGUUUGUGUAACUUUAAAAAAAAAGUCAACAUGUAGGAAGGUCUCCAUUUUGCAUUGUUUCUGUGUCUUGUAUGCAAUGUUCCUGUAUGUUUCUACCCUGCCUGGGAUGUCCCCAAUGACCCUGGCUCCUCUGCUCAACCAAGUGCCUGAUCUCUGGCUCUGAGCAUCGUGGAUGAGCUCUUGCGGUCGCACUAGUGUGGAAUUCUCGGGUGUCAAGG
B8: ENSMUSG00000029636.179|Wasf3 (ssRNA)
RNA: GGGAGUUCUACAGUCCGACGAUCGCUUCGAUAUCCGCAUGCUACCCCUCCUGAAGCACAGCUCUCUUCUCUCCUGUUGUCGGCACAUUUUCAAUUUUAAAAAGUACCUCACAAGAUAAACUUGAUUCAGCCAGUUGCCCGGGCAGAGACCUGACUUCCCCUCUCCUGCCCUGAUCCUUUUUACCAAAUGGCGAUUCCAUAGUCCUGGCUGAGGCAGGGGCUCAAAGUCCAGUGUCUGCUUUGCAAUUCUGGAAGGACAGCUGCUUAUUUAAAUAAGUCUGUGAUAUCCGCAGGCUUGGGUUACCUCUUGCGGUCGCACUAGUGUGGAAUUCUCGGGUGUCAAGG
B9: ENSMUSG00000061578.745|Ksr2 (ssRNA)
RNA: GGGAGUUCUACAGUCCGACGAUCGCUUCGAUAUCCGCAUGCUACAUCUCUGGCUCUUUGUUUCCACUCUGGCCCAAGUUUGAGUCUCCAUAUGGGCCCUUCCUGUCCUCAUGCCCUGCCUGUCUUCAUUCCACCCAUCCACCCUCCUAAGGAUUGGUCUUGUUCCGAGAGUGAUCCUGGUAACGCCAAGCCUCCCUCUGCCCCUGUGUUGGCUUCUGUGACGGACUACCACACACCAAGAGGUUUUUCACAGUGAAGAUGUAUGCUCUCACCAUCCUACAGAUGCAAAGACCAAACACAAAGUCUCUUGCGGUCGCACUAGUGUGGAAUUCUCGGGUGUCAAGG

target: TDP-43 (Homo sapiens, UniProt Q13148 1-414); experiment: RNA Bind-n-Seq with designed 260-mer pool; 25 mM Tris-HCl, 150 mM KCl, 3 mM MgCl2, BSA (printed 500 mg/mL), 20 units/mL SUPERase IN; pH not stated; 500 nM RNA pool, 1 h, 4 C; TDP-43 5, 50, 500 nM; high values mean tight binding; details: protein: recombinant; tags: SBP (GST cleaved off with PreScission; pGEX-GST-SBP)
Sequence (Q13148 whole entry): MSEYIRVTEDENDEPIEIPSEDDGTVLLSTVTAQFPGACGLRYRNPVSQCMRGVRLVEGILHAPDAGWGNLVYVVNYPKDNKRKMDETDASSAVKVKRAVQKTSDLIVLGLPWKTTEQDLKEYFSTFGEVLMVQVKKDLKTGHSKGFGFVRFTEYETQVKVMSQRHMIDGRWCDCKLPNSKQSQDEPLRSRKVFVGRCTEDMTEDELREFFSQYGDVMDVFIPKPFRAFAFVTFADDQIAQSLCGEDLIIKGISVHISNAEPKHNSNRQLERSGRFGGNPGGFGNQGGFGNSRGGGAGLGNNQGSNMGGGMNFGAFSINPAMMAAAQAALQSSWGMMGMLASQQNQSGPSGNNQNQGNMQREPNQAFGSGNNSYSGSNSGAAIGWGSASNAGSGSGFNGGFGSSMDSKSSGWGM
How it was run: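 Streptavidin beads captured recombinant SBP-tagged TDP-43 at 5, 50 or 500 nM, and the beads were incubated for 1 h at 4 °C with 500 nM of an in vitro-transcribed pool of 260-nt 3′ UTR oligos in 25 mM Tris-HCl, 150 mM KCl, 3 mM MgCl2, BSA and SUPERase IN. After washing, bound RNA was eluted with biotin, reverse transcribed, PCR-amplified and sequenced. Binding is reported as R, the mapped-read-normalized abundance of each oligo in the bound sample divided by its abundance in the input. Two independent protein batches served as duplicates.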

| Binder | binding signal |
| --- | --- |
| B1 | 2.82 R (bound/input frequency ratio) |
| B2 | 1.67 R (bound/input frequency ratio) |
| B3 | 0.917 R (bound/input frequency ratio) |
| B4 | 0.915 R (bound/input frequency ratio) |
| B5 | 0.697 R (bound/input frequency ratio) |
| B6 | 0.848 R (bound/input frequency ratio) |
| B7 | 1.13 R (bound/input frequency ratio) |
| B8 | 0.495 R (bound/input frequency ratio) |
| B9 | 1.1 R (bound/input frequency ratio) |
